Hit rate of the full screen: of about 5,500 compounds, about 2,000 (36%) were called active. Another 18% or so got no clear call; they are omitted. Cut-off read from the data, not from the text of the source: active = normalized growth mostly below about 0.91 (no sharp cut-off); inconclusive = no clear call, values can overlap the other calls; inactive = mostly above about 0.92. The list shows a part of the results.
Experiment: chemical genetic growth profiling, strain panel (AID 1159580);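 note: tested at 20 µM; growth read once vehicle control cultures reached saturation at 30 °C; 1 = growth at the plate median or of vehicle wells; lower values mean less growth of the strain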
Conditions: S. cerevisiae deletion strains, growth OD

Measured: normalized growth

COc1c2c(nc3ccccc13)OC(C(C)(O)CO)C2 (stereo not given)
inactive: locus YAL040C, strain CLN3, stronger effect = lower value 1.01 | locus YCL061C, strain MRC1 (second series), stronger effect = lower value 1.01 | locus YDR363W, strain ESC2, stronger effect = lower value 0.993 | locus YER002W, strain NOP16, stronger effect = lower value 1.01 | locus YJR075W, strain HOC1, stronger effect = lower value 0.994 | locus YMR263W, strain SAP30, stronger effect = lower value 0.998 | locus YMR307W, strain GAS1, stronger effect = lower value 1.01 | locus YNL128W, strain TEP1, stronger effect = lower value 1.02 | locus YNL153C, strain GIM3, stronger effect = lower value 1.04 | locus YNL175C, strain NOP13, stronger effect = lower value 1.01 | locus YNL197C, strain WHI3, stronger effect = lower value 1.01 | locus YNL224C, strain SQS1, stronger effect = lower value 1.01 | locus YOR083W, strain WHI5 (second series), stronger effect = lower value 1 | locus YPL055C, strain LGE1, stronger effect = lower value 0.99 | locus YPL241C, strain CIN2, stronger effect = lower value 1
